# Most compounds without a hit are left out; they make up all but 3.5% or so of the library.
# mHTT-CaM PPI inh: inhibitors of human mutant huntingtin-calmodulin interaction. P42858. AlphaScreen His-mHTT/GST-CaM binding, luminescence. inhibition, % at 15 µM. 190,000 tested, 3.6% active. AID 1671202;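 note: 0% = both proteins with DMSO and 100% = one protein alone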
# Pf apPOL block: Pf-apPOL DNA polymerase inhibition | Recombinant Pf-apPOL, molecular beacon fluorescence, 1.5 h | inhibition, % at 10 µM | 210,000 tested, 0.25% active
# Starred values were filed as active, the others as inactive; i = inactive; / = not tested or not shown; ! = not active in a repeat. Cut-off read from the data, not from the text of the source: active = inhibition above about 50%; inactive = the rest.
SMILES,mHTT-CaM PPI inh,Pf apPOL block
N#CC1=C(N)OC(c2ccccc2)=C(n2cncn2)C1c1ccc(Br)cc1 (centres undefined),57*,9
CCOc1ccc(C2CC(c3cc(Br)ccc3F)n3ncnc3N2)cc1Cl (centres undefined),27,-1
COCCCNC(=O)c1cc(OC)cc(OC)c1,4,1
CC1C(=O)N(Cc2cn(Cc3ccco3)nn2)CCS(=O)(=O)N1Cc1ccc(-c2cccc(N(C)C)c2)cc1 (centres undefined),64*,-2
CN(C)c1ccc(N2CCC(C(=O)NCCc3c[nH]c4ccccc34)CC2)nn1,96*,2
COc1cccc(CN2Cc3cccc4c3[C@H](C=CC4)CC2=O)c1,100*,0
CC(=O)Nc1ccc(C2C(C#N)=C(N)Oc3cc(N(C)C)ccc32)cc1 (centres undefined),15,-3
COc1ccc(NC(=O)c2ccc(OC)c([N+](=O)[O-])c2)cc1OC,7,0
COc1ccc(C2N(C(=O)CN3CCCCC3)CCN2S(=O)(=O)c2ccccc2)cc1 (centres undefined),3,0
COc1cccc(C2C3=C(Nc4ncnn42)c2ccccc2OC3c2ccccc2OC)c1 (centres undefined),64*,-7
O=c1cn[nH]c(=S)n1/N=C/c1cc(Br)c(O)c(Br)c1,i,/
Cc1ccc(C2=NN(C(=O)CN3CCOCC3)C(c3ccccc3C)C2)cc1C (centres undefined),51*,-1
Cc1cc(C)c(O)c(N=Cc2cccc([N+](=O)[O-])c2O)c1,26,-1
Cc1cc(NC(=O)c2cc(Cl)ccc2Cl)n(-c2nc3ccccc3s2)n1,-17,-5
O=C1N=C(N2CCCCC2)S/C1=C/C1=Cc2ccccc2OC1,66*,-7
COc1ccc(OC)c(NC(=O)N2CCc3cn(C)c4cccc(c34)C2)c1,62*,3
CCc1ccc(-c2csc(Nc3cccc(OC)c3)n2)cc1,67*,2
CC1CN(c2c(F)cc3c(=O)c(C(=O)O)cn(-c4ccc(F)cc4F)c3c2[N+](=O)[O-])CCN1 (centres undefined),5,2
CC(O)c1nc2ccccc2n1Cc1ccccc1 (centres undefined),6,-10
Cc1ccccc1N=C1Nc2ccccc2N[C@]12C[C@H]1CCCC(=O)N3CC[C@@H](C2)[C@@H]13,15,-1
CCSc1ccsc1C1C(C#N)=C(N)N(c2ccc([N+](=O)[O-])cc2)C2=C1C(=O)CCC2 (centres undefined),51*,5
COc1ccc(C(=O)N2CCc3c(c(C(=O)NCc4ccccc4)nn3C)C2)c(OC)c1,51*,-10
CN(C)Cc1c(O)ccc2c(-c3ccccc3)cc(=O)oc12,1,0
CCOc1ccccc1CN1CCc2nc(Nc3ccc4c(c3)OCCO4)ncc2C1,83*,-3
CCc1c(C2CCN(C(=O)Nc3ccc(OC)cc3)CC2)noc1N,1,1
SMILES,mHTT-CaM PPI inh,Pf apPOL block
CC(C)CC(=O)N1CCc2c(c(C(=O)NCc3ccc(Cl)cc3)nn2C)C1,66*,3
Fc1ccc2c(c1)[C@@H]1C=CC[C@@H]1[C@H](c1ccccc1Cl)N2,-4,/
O=C(NCCCN1CCCC1)C1CCCN(c2ncc(-c3ccccc3)cn2)C1 (centres undefined),41,-3
COc1ccc(OC)c(S(=O)(=O)NCCC2CCN(C(=O)c3ccc(C)cc3)CC2)c1,63*,-6
CC(C)n1c(CN2CCOCC2)nc2ccccc21,-12,-10
CCNC(=O)N1CCC(Oc2ccccc2)CC1,2,1
CCCNc1cc(N2CCCC(CCC(=O)Nc3ccccc3C)C2)ncn1 (centres undefined),6,-6
CCCNC(=O)C1CCN(c2nc3ccc(-c4cccs4)nc3s2)CC1,9,0
C[C@H](CCC(=O)OCc1cn(CC(=O)c2ccc(O)cc2)nn1)[C@H]1CC[C@H]2[C@@H]3CC[C@@H]4C[C@H](O)CC[C@]4(C)[C@H]3C[C@H](O)[C@]12C,26,1
NS(=O)(=O)c1ccc(NC(=O)c2csc3c2CCCC3)cc1,-7,-2
O=[N+]([O-])c1c(N2CCOCC2)c([N+](=O)[O-])c(N2CCOCC2)c([N+](=O)[O-])c1N1CCOCC1,1,-6
O=C(Cc1ccc(Cl)cc1)NCCOc1ccc(-c2cccs2)nn1,-6,-1
O=C(NC1CCCCC1)N1CCN(c2ccc3nnc(-c4ccco4)n3n2)CC1,-5,-1
Cc1c(Cl)cccc1NC(=O)CCN1CCN(C/C=C/c2ccccc2)CC1,50*,-6
C=CCN(CC=C)C(=O)c1cc(OCC)c(OCC)c(OCC)c1,0,-3
Cc1ccc(N2C(=O)C(N3C(=O)c4ccccc4C3=O)C2c2ccc(F)cc2)cc1 (centres undefined),14,-5
COc1ccc(C=C2Oc3c(ccc4c3CN(Cc3ccncc3)CO4)C2=O)c(OC)c1OC,0,-19
O=S1(=O)CCC(SCc2nnc(-c3ccccc3)o2)C1 (centres undefined),-7,/
CC1=CN2C(=NC(=O)CC2(C)C(=O)NCc2ccc3c(c2)OCO3)C=C1 (centres undefined),-7,-5
O=C(CCCn1nc(-c2cccs2)ccc1=O)Nc1ccc(-c2ccc(=O)[nH]n2)cc1,-4,-6
CC(=O)Nc1nc(C)c(-c2csc(Nc3ccc(C(=O)O)cc3)n2)s1,5,-7
CN1CCN(c2ncncc2N2CCC(C(=O)NCc3ccc(Cl)cc3)CC2)CC1,98*,-3
Cc1ccc(C2=N/C(=C\c3cc(Br)cs3)C(=O)O2)cc1[N+](=O)[O-],19,-2
C/C(=C1\N=C(c2ccccc2)OC1=O)c1cccc([N+](=O)[O-])c1,34,1
COc1ccc(C=Nc2ccc(O)cc2)c(OC)c1,71*,-7
SMILES,mHTT-CaM PPI inh,Pf apPOL block
CC(=O)CSc1sc2c(O)cc(=O)[nH]c2c1C#N,4,/
O=C(O)c1cccc(N=Cc2cccc([N+](=O)[O-])c2O)c1,-3,83*
O=C1NCC(CN(c2ccccc2)c2ccccc2)O1 (centres undefined),83*,-3
CC(C)n1cc2cc(C(=O)NCCN3CCCCCC3)sc2c1,30,1
Cc1cc(=O)[nH]c(SCC(=O)Nc2cc(C(F)(F)F)ccc2Cl)n1,-4,-1
N#Cc1ccccc1Cn1c(=O)n(-c2ccc(F)cc2)c(=O)c2sccc21,0,-6
CC(=O)OCC(=O)N1CCc2ccccc2C1c1ccccc1Cl (centres undefined),6,-6
CN1CCCN(C2=Nc3ccccc3Oc3ccc(NC(=O)C4CCCC4)cc32)CC1,28,-3
COc1ccc(-c2csc(/C(C#N)=C/c3cccs3)n2)cc1,4,-13
CCN(CC)S(=O)(=O)c1ccc(-c2csc(=Nc3cccc(C)c3)n2CCCO)cc1,64*,0
Cc1csc(NC(=O)CSc2nnc(NC(=O)Nc3ccc(Cl)cc3)s2)n1,-4,2
Cc1ccc(C2CC(c3ccc(Cl)cc3)n3nnnc3N2)cc1 (centres undefined),54*,4
Cc1nc(N2CCOCC2)c2c(C)c(C(=O)Nc3ccc(Br)cc3C)sc2n1,-2,-2
O=C1C2=C(Nc3ccccc3SC2c2ccco2)c2ccccc21 (centres undefined),69*,0
COc1ccc(OC)c(Nc2ncc3c(n2)CCN(Cc2cccc(C)c2)C3)c1,64*,-3

# High-throughput results as filed in PubChem BioAssay.
